According to PubChem BioAssay (NCATS):
Records with an inconclusive call do not appear. Entries that show only a call come without a potency. Calls of active or inactive are those of the source. The call rests on the fitted dose curve; in most records, active means well fitted curve in the direction sought with a large enough effect; inconclusive means small, poorly fitted or top-dose-only effect, or another doubt; inactive means no such curve, though single readings can be large; an effect the other way counts as inactive or inconclusive.

Tests used:
[1] = target: Aldehyde dehydrogenase, mitochondrial (Homo sapiens) (UniProt P05091); experiment: qHTS for Inhibitors of the Aldehyde Dehydrogenase Family (ALDH2) Primary screen (AID 2061308); further: nearly all actives have a fitted effect of over 55% in size
[2] = target: Retinaldehyde dehydrogenase 3 (Homo sapiens) (UniProt P47895); experiment: qHTS for Inhibitors of the Aldehyde Dehydrogenase Family (ALDH1A3) Primary screen (AID 2061315)

| Structure (SMILES) | Potency [1] | Potency [2] |
| --- | --- | --- |
| O=[S+]1([O-])N=C(Oc2cccnc2)c2ccccc21 | inactive | inactive |
| COc1cccc(C2C(C#N)=C(NC(=O)CCc3ccccc3)Oc3ccc4ccccc4c32)c1 (configuration not stated) | inactive | inactive |
| CC1=C(C(=O)N(C)C)C(c2ccccc2Br)N=C(Nc2nc3ccccc3o2)N1 (configuration not stated) | inactive | inactive |
| CCC(=O)Nc1ccc(Cl)cc1C(=O)c1ccc[nH]1 | inactive | inactive |
| N#Cc1cc(NC(=O)Nc2nnc(-c3ccncc3)s2)ccc1F | inactive | inactive |
| O=S(=O)(c1ccc2c(c1)OCCO2)C1CCN(S(=O)(=O)c2c(F)cccc2F)CC1 | inactive | inactive |
| COc1cccc(CC(=O)Nc2nc(-c3ccc4c(c3)CCN4C(=O)c3ccccc3C)c(C)s2)c1 | inactive | inactive |
| CC(=O)c1ccc(N2CCN(S(=O)(=O)c3ccc(N4CCCC4=O)cc3)CC2)cc1 | inactive | inactive |
| O=C(OCC#CCSc1nnc(-c2cccc3ccccc23)o1)c1cccc(C(F)(F)F)c1 | inactive | inactive |
| C=C(C(=O)OC)[C@@H]1CC=C2C=CC(=O)[C@H](C)[C@@]2(C)C1 | inactive | inactive |
| CCCn1c(-c2ccc(F)cc2)nc2c(NCCCN(CCO)CCO)nc(C)nc21 | inactive | inactive |
| Cc1cc(C)nc(NC(=S)N2CCN(c3cccc(S(C)=O)c3)CC2)c1 (configuration not stated) | inactive | inactive |
| O=C(NC(NC(=S)Nc1ccc(F)c([N+](=O)[O-])c1)C(Cl)(Cl)Cl)C(c1ccccc1)c1ccccc1 (configuration not stated) | inactive | inactive |
| N#Cc1ccc(NC(=O)Nc2nnc(-c3ccncc3)s2)c(Cl)c1 | inactive | inactive |
| CN(Cc1cccs1)c1nc(-c2ccccc2C(F)(F)F)nc2ccccc12 | inactive | inactive |
| O=C(O)c1ccc(CSc2nnc(-c3ccc([S+](=O)([O-])N4CCCC4)cc3)n2-c2ccccc2)cc1 | inactive | inactive |
| COc1ccc(C2c3c(N)nc(CCCc4ccccc4)nc3Oc3ccc4ccccc4c32)cc1OC (configuration not stated) | inactive | inactive |
| Cc1cccc(C(=O)NC2CCN(C#N)CC2)c1 | inactive | inactive |
| CC1=CC(=O)CC(C)(C)C1CCC(C)OC1OC(COC(=O)c2cc(O)c(O)c(O)c2)C(O)C(O)C1O (configuration not stated) | inactive | inactive |
| COc1cc(OC)cc(-c2nnc3n2N=C(c2ccccc2OC)CS3)c1 | inactive | inactive |
| COc1cccc(C2=Nn3c(nnc3-c3ccccc3OC)SC2)c1 | inactive | inactive |

| Structure (SMILES) | Potency [1] | Potency [2] |
| --- | --- | --- |
| Cc1cccc(CNc2ncnc3ccc(-c4cccnc4)cc23)c1 | inactive | inactive |
| O=C(CSc1nc2ccc(S(=O)(=O)N3CCOCC3)cc2[nH]1)N1CCOCC1 | inactive | inactive |
| CC(C)(C)n1cnc2cc(C(=O)N3CCCCC3)ccc21 | inactive | inactive |
| COc1cccc(C2c3c(ncn(-c4cccc(C)c4)c3=N)Oc3ccc4ccccc4c32)c1 (configuration not stated) | inactive | inactive |
| Cc1ccc2oc(NC3=NC4(CCCC4)C4=C(CCCC4=O)N3)nc2c1 | inactive | inactive |
| Cc1cnc(-c2ccccc2C2COC2)nc1NCC1CCN(c2cccnc2)CC1 | inactive | inactive |
| Cc1nc(NC2CCCCC2)c2nc(-c3ccccc3)n(CC3CCN(C)CC3)c2n1 | inactive | inactive |
| COc1ccc2nc(-c3ccc(C#N)cc3)sc2c1 | inactive | inactive |
| Cc1cccc(CNc2nc(-c3ccccc3C(C)C)ncc2C)c1 | inactive | inactive |
| CCc1ccc(NC(=O)c2cnn3c(C)cc(-c4ccccc4)nc23)cc1 | inactive | inactive |
| O=[S+]([O-])(Nc1ccccc1)c1ccc(NCc2cccc(Cl)c2F)cc1 | inactive | inactive |
| Cn1nnnc1Sc1ncnc2scc(-c3cccc4ccccc34)c12 | inactive | inactive |
| N#Cc1ccccc1CNc1nc2ncc(Br)cc2[nH]1 | inactive | inactive |
| CCNC(=O)c1ccc(-c2ccc3ncnc(NCC4CCCO4)c3c2)o1 (configuration not stated) | inactive | inactive |
| Brc1cnc2nc(SCc3ccccn3)[nH]c2c1 | inactive | inactive |
| CC1(C(=O)O)CCCC2(C)C3CCC4CC3(CCC12)CC4(O)CO (configuration not stated) | inactive | inactive |
| COc1cccc(-c2nnc3n2N=C(c2c(OC)cccc2OC)CS3)c1OC | inactive | inactive |
| Cc1ccc(S(=O)(=O)NCC(=O)Nc2nc(-c3ccccc3)cs2)cc1 | inactive | inactive |
| Cc1cc(C)nc(NC(=S)N2CCN(c3nncs3)CC2)c1 | inactive | inactive |
| CCOc1ccc(CNc2ccc(-c3nc4ccccc4[nH]3)cc2)cc1 | inactive | inactive |
